# Compound activity from PubChem BioAssay.
# NPC1 prom act = activates the NPC1 promoter. Huh7 NPC1 promoter luciferase reporter, 24 h. Potency, µM (series often up to 9.22 µM), for the others: top-dose activation, usual class: activators. 2.4% of 320,000 active. AID 485313; note: % of control where 0% means no effect; nearly all actives have a fitted effect of over 60% in size
#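 NPC1 promoter–luciferase Huh7 cells; 24 h compound; luminescence.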
# ELG1 repair inh = blocks ELG1-dependent DNA repair in HEK293T cells. HEK293T ELG1-luciferase reporter, luminescence, 16 h; DNA damage induced by 5-fluorouridine. 2.3% of 330,000 active. AID 504467. Potency, µM (titrated, usually from 46.1 µM), for the others: at the top dose activity change, negative = inhibition, actives largely listed as inhibitors; note: % is set by controls: 0 for no effect and ±100 for the full control effect; nearly all actives have a fitted effect of over 55% in size
#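 Cells (2,000 per well) received 5-fluorouridine plus test compound or DMSO and were incubated 16 hr at 37 °C, 5% CO2. Luciferase activity was read by luminescence 30 min after ONE-Glo addition; signal suppression marked inhibition of damage-induced ELG1 function.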
# SMN2 splice enh = enhancers of SMN2 splice variant expression. HEK293 SMN2-luciferase splicing reporter, luminescence, 30-36 h. Potency, µM (titrated, usually from 46.1 µM), for inactives: at the highest dose activity change, positive = activation, most hits filed as activators. 2.8% of 210,000 active. AID 1458; note: % of control where 0% means no effect; nearly all actives have a fitted effect of over 55% in size
#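 HEK293 cells carry an SMN2 […]–luciferase reporter in which exon 7 inclusion puts luciferase in frame. Cells were plated 10-12 h before compound addition, then incubated 30-36 h at 37C. ONE-Glo luminescence was read; sodium butyrate at 4.5 mM final served as control.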
# FLuc modulator = inhibits or activates purified firefly luciferase, miR-21 counter-screen. P08659. purified FLuc, Km substrates, luminescence inhibition. Potency, µM (highest dose often 57.5 µM), for the others: top-dose activity change, negative = inhibition, actives largely listed as inhibitors. 6.9% of 360,000 active;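 note: plate controls were vehicle for no effect and reference inhibitor for full effect; nearly all actives have a fitted effect of over 55% in size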
# Target sequence (P08659 whole entry, looked up): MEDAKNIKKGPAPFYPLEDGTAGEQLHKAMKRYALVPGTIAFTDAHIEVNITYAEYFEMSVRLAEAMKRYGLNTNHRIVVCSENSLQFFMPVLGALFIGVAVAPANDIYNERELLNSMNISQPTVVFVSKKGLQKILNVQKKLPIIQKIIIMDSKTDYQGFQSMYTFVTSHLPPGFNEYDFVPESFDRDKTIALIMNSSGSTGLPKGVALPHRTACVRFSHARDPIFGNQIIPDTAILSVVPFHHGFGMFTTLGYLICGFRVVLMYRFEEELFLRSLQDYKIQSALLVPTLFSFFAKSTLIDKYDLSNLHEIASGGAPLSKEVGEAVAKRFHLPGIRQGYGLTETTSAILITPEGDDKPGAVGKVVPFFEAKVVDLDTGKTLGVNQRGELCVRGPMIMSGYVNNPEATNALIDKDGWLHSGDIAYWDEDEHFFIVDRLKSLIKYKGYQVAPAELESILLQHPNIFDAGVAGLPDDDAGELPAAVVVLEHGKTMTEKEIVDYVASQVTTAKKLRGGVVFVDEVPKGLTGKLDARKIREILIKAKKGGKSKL
#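 Biochemical qHTS of compounds, final roughly 60 µM downward over six points, against 10 nM purified firefly luciferase using Km concentrations of substrates (10 uM D-luciferin, 10 uM ATP) in Tris acetate pH 7.5 buffer; luminescence output.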
# Rab9 promoter act = activates the Rab9 promoter; Huh7 Rab9 promoter-luciferase reporter, luminescence, 24 h; Potency, µM (top dose mostly 9.22 µM), inactives show top-dose activation, negative = inhibition, usual class: activators; 2.8% of 320,000 active; note: % of control where 0% means no effect; nearly all actives have a fitted effect of over 60% in size
#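 Stable Rab9-luc Huh7, 1500 cells/well, 2 h settle; cmpd in DMSO, 24 h, 37 °C/5% CO2; luciferase reagent 10 min RT; luminescence.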
# ELG1 genotox = induces genotoxicity in HEK293T cells with luciferase-tagged ELG1. HEK293T ELG1-luciferase reporter, luminescence, 16 h. Potency, µM (doses to about 46 µM), without a hit: top-dose activity change, positive = activation, most hits filed as activators. 1.3% of 330,000 active. AID 504466; note: % of control where 0% means no effect; nearly all actives have a fitted effect of over 60% in size
#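 ELG1-luciferase HEK293T cells, 2,000/well; compound pinned in; 16 hr, 37 °C, 5% CO2; ONE-Glo, 30 min RT; luminescence on CCD imager.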
# The depositor's hits bear a star; ? = inconclusive; . = no result shown; ! = a repeat was not active; [ ] = remark or other dose. Hits are enriched below; roughly 9.2% of the tested compounds scored in any of these assays. Calls come from the whole dose curve; as a rule, active = well fitted curve in the direction sought with a large enough effect; inconclusive = small, poorly fitted or top-dose-only effect, or another doubt; inactive = no such curve, though single readings can be large; an effect the other way counts as inactive or inconclusive. Potency is the fitted concentration of half-maximal effect.
SMILES,NPC1 prom act,ELG1 repair inh,SMN2 splice enh,FLuc modulator,Rab9 promoter act,ELG1 genotox
C=CCNC(=O)c1cc(-c2cccs2)on1,.,.,.,13µM*,.,.
COc1ccc(C(=O)Nc2ccc3c(c2)nc2n3CCSC2)cc1,2.8µM*,?,10%,7.6µM*,?,?
CCC(C)N(C(=O)CSc1nc(C)nc2ccccc12)C1CCS(=O)(=O)C1 (centres undefined),1%,-29%,.,-3%,1%,-6%
COc1ccc(Nc2nc(C)c3ccccc3n2)cc1,?,?,35µM*,-5%[2.3 µM],2.5µM*,?
Cc1ccc(S(=O)(=O)c2nc(S(=O)(=O)c3ccc(C)cc3)c(N3CCN(CCO)CC3)s2)cc1,-4%,?,.,-1%,-5%,-19%
CC(=O)c1cccc(NC(=O)c2nc3ccccc3n(C)c2=O)c1,.,.,23%,3.8µM*,.,.
CCCNC(C)(C)COC(=O)c1ccccc1,5%,13%,-6%[20.6 µM],-1%,-8%,-6%
O=C1/C(=C/c2cccs2)Cc2ccccc21,21%,?,.,3.8µM*,19%,?
O=C(Nc1ccc(N2CCCC2)c(Cl)c1)c1cccs1,0.71µM*,?,2.8µM*,2.4µM*,0.45µM*,2.3µM*
CCOc1ccc(OCCC(=O)OCC(=O)Nc2cc(OCC)c(N3CCOCC3)cc2OCC)cc1,-5%,-11%,.,-4%,-5%,?
CCC(=O)Nc1ccc(-c2ccc(N3CCC(C)CC3)nn2)cc1,2.8µM*,?,.,9.5µM*,1.4µM*,?
COc1ccc2c(C)nc(Nc3nc(C)c(C)c(=O)[nH]3)nc2c1,?,?,3%,9.5µM*,?,?
COc1ccc(OC)c(-n2nnnc2SCC(=O)Nc2ccc(C(=O)N3CCCCC3)cc2)c1,-1%,23µM*,-37%,-13%,-3%,-10%
BrC(=C\c1ccccc1)/C=N/Nc1nc(N2CCOCC2)nc(N2CCOCC2)n1,-4%,16µM*,-12%[1.84 µM],2%,-4%,-3%
Nc1nonc1C(=O)N/N=C/c1ccc(-c2cccc(C(=O)O)c2)o1,0%,?,19%,17µM*,19%,1%
COc1cccc(CN2CCNC(=O)C2CC(=O)N(C)CC2CCOCC2)c1 (centres undefined),-5%,?,.,3%,-2%,4%
COc1cccc(NC(=O)C2CCN(c3ccc(Sc4ccc(C)cc4)nn3)CC2)c1,.,.,2%,-21%,.,.
Cc1ccc(C)c(NC(=O)CN(C)C(=O)COc2cccc3c2OC(C)(C)C3)c1,-1%,7%,.,2%,0%,1%
Nc1nc(-c2ccc(Oc3ccccc3)cc2)cs1,?,?,.,13µM*,?,?
CC(C)(C)NC(=O)c1sccc1C(=O)O,0%,?,-14%,15µM*,-1%,2%
COc1ccccc1CCNC(=O)Cn1ccc2cc(S(=O)(=O)N3CCCCC3)ccc21,.,.,.,2%,.,.
O=C(N=Nc1c(O)[nH]c2ccccc12)c1cccs1,?,?,11µM*,2.1µM*,2.5µM*,12%
CNC(=O)c1c(NC(=O)c2nc3ccccc3s2)sc2c1CCC2,?,?,13µM*,5.4µM*,2µM*,4.6µM*
Cc1occc1C(=O)N/N=C/C=C/c1ccccc1[N+](=O)[O-],2%,3%,-11%,?,-2%,6%
NC(=O)C1CCN(c2nc(-c3ccccc3[N+](=O)[O-])cs2)CC1,.,.,.,-1%,.,.
SMILES,NPC1 prom act,ELG1 repair inh,SMN2 splice enh,FLuc modulator,Rab9 promoter act,ELG1 genotox
Cc1ccccc1NC(=O)/C(=C/c1ccccc1)c1ccccc1,-3%,-13%,-24%,2%,-5%,-3%
c1c2c(cc3sc(N4CCOCC4)nc13)OCCO2,0.4µM*,?,1.1µM*,0.95µM*,0.5µM*,0.33µM*
CCOc1ccc(NC(=O)NC2CCCCCCC2)cc1,1.8µM*,?,.,5.4µM*,3.5µM*,10µM*
CC1(C)O[C@H]2C[C@@H]3[C@H]4CCC5=CC(=O)CC[C@@]5(C)[C@]4(F)[C@@H](O)C[C@@]3(C)[C@@]2(C(=O)CCl)O1,.,.,-6%[20.6 µM],.,.,.
CCc1cccc(NC(=O)CCS(=O)(=O)c2cc(Br)cc3c2N(C(C)=O)CC3)c1,.,.,-16%,-1%,.,.
CCOc1cccc(C2c3[nH]c4ccccc4c3CCN2C(=O)Cc2cccc(OCC)c2OCC)c1 (centres undefined),.,.,-11%,-1%,.,.
COc1cc(Nc2nc(SCc3cccc(Cl)c3)nc3ccccc23)cc(OC)c1,.,.,.,0%,.,.
COc1ccc(OC)c(-c2noc(N3CCN(c4cccc(C)c4C)CC3)n2)c1,.,.,.,-14%,.,.
Cc1ccc(C(=O)Nc2cccc(C(=O)O)c2)cc1S(=O)(=O)N1CCOCC1,1.3µM*,?,13µM*,1.1µM*,2.2µM*,12%
CC(C)c1nnc(NC(=O)c2cccs2)s1,2.8µM*,?,14µM*,13µM*,2.5µM*,4.1µM*
COc1ccc(Nc2cc(C)nc(NCc3ccccc3)n2)cc1,-11%,18µM*,.,-19%,-26%,-7%
Cc1ccc(NC(=O)COC(=O)Cn2c(C)csc2=O)cc1C,1%,0%,7%,-11%,0%,-2%
CCCc1cc(=O)oc2cc(C)cc(OCC(=O)Nc3ccc(CN4CCOCC4)cc3)c12,1%,15µM*,.,-3%,-4%,-17%
COc1ccc2c(c1)C(c1ccc([N+](=O)[O-])cc1)=NNC(c1ccco1)=N2,0%,?,-27%,13µM*,-2%,-2%
O=c1c2ccccc2oc2cc(-c3ccc(CN4CCOCC4)cc3)ccc12,2.2µM*,?,.,6.7µM*,?,-10%
CCOC(=O)N1CCC(NC(=O)C2CCN(C(=O)c3cc4sccc4n3CC)CC2)CC1,1%,23µM*,.,2%,-9%,-10%
COc1ccc(C(=O)C(C)Oc2cccc(NC(=O)c3cccc([N+](=O)[O-])c3)c2)cc1 (centres undefined),0%,15µM*,-13%,-8%,1%,-2%
CC(C)Cn1c(N)c(C(=O)COC(=O)C2Cc3ccccc3CN2S(C)(=O)=O)c(=O)n(C)c1=O (centres undefined),-14%,9.2µM*,.,4%,-13%,-7%
COc1ccc(C2C(=O)c3ccccc3C2=O)cc1,?,?,4µM*!,5.4µM*,?,?
COc1cccc(C(=O)Cn2c(Br)nc3c2c(=O)n(C)c(=O)n3C)c1,-3%,?,-36%,7%,-6%,-1%
CC(C)(C)OC(=O)NCCCCCNC(=O)c1[nH]cnc1C(=O)N[C@@H](CCCCNC(=O)OC(C)(C)C)C(=O)OC(C)(C)C,-7%,?,.,4%,-6%,-15%
